# Results published in PubChem BioAssay (EPA / NIEHS).
# Active and inactive are the calls of the source. Rule for the calls: active = hit-call score of the fitted dose curve at least 0.9, where 1 is the maximum; inactive = score below 0.9.
# Read-out: Cyclin D2 (CCND2), CCND2 (gene 894)
# Experiment: LTEA_HepaRG_CCND2: Life Technologies and Expression Analysis (LTEA) Assay for Cyclin D2 (CCND2) using HepaRG (AID 2283449)
# Conditions: mRNA level, 48 h; actives raise or lower the signal
# Summary of the method: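 CCND2 transcript levels, quantified by qRT-PCR and normalised to three housekeeping genes, were fitted bidirectionally against 0.5% DMSO. HepaRG cultures were dosed 48 h in duplicate with an 8-point half-log series up to 100 uM.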
row,Compound,outcome
1,CNC(=O)Oc1cccc2c1OC(C)(C)C2,inactive
2,CCCCCOC(=O)c1ccccc1C(=O)OCCCCC,inactive
3,CC(C)N(Cc1ccccc1)C(=O)C(C)(C)C,inactive
4,COP(=S)(OC)SCN1C(=O)c2ccccc2C1=O,inactive
5,CC(C)(O)c1cnn2c(-c3ccc(F)c(-c4c(F)cccc4C#N)c3)cnc2n1,inactive
6,Nc1ccc(Cl)cc1N,inactive
7,Oc1ccc2ccc3cccc4ccc1c2c34,inactive
8,Cn1cc(-c2ccccc2)c(=O)c(-c2cccc(C(F)(F)F)c2)c1,inactive
9,Cc1cc(N=Nc2ccccc2C)ccc1N,inactive
10,C[C@]12C=CC3=C4CCC(=O)C=C4CC[C@H]3[C@@H]1CC[C@@H]2O,inactive
11,O=C(Nc1ccccc1)c1ccccc1I,inactive
12,CC(C)(C)C(O)(CCc1ccc(Cl)cc1)Cn1cncn1 (stereo not drawn),inactive
13,CCOc1cccc(C2(N3CCN(c4ccccc4)CC3)CCC(C)CC2)c1 (stereo not drawn),inactive
14,CCCCCCCCCCCCCN1CC(C)OC(C)C1 (stereo not drawn),inactive
15,CCC(C)c1ccc(O)cc1 (stereo not drawn),inactive
16,N#CC(Br)(Br)C(N)=O,inactive
17,c1ccc(NNc2ccccc2)cc1,inactive
18,Cc1ccc(N)c(N)c1,inactive
19,O=P(OCCCl)(OCCCl)OCCCl,inactive
20,O=C(Oc1ccc(Br)cc1)N1CCN2CCC1CC2,inactive
21,Cc1ccc(N=C=O)cc1N=C=O,inactive
22,[As]#[In],inactive
23,O=[N+]([O-])c1ccc(Oc2ccc(Cl)cc2Cl)cc1,inactive
